Entries with a potency or affinity are not part of this list. Values without a mark were called inactive.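 Rule for the calls: active = Loss of cell signal with fitted half-effect dose at or below twice the top valid tested dose; inconclusive = Poor fit, or flat fit from -70 to -30 percent; inactive = Half-effect above limit, rising signal, or flat within 30 percent.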
assay: HEK293T cell cytotoxicity, dose response, cytotoxicity control for HIV Vif inhibitor project, cherry-picks (AID 652208); conditions: HEK293T viability, CellTiter-Glo luminescence, 24 h; series mostly up to 26 µM; activity change, negative = cytotoxicity: at the top concentration;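 note: 0% = median neutral control wells and -100% = median staurosporine control wells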

**Q.** For `Cc1cc(/C=C2\C(=N)N3C(SCc4ccccc4)=NSC3=NC2=O)c(C)n1Cc1ccccc1`, which “activity change, negative = cytotoxicity” value is on record?
**A.** The value was -3.76%.

**Q.** With `COc1c(Br)cc(Br)cc1/C=C1/C(=O)N=C(N)N1C` as the compound, how does the “activity change, negative = cytotoxicity” value read?
**A.** Its value is -3.7%.

**Q.** Which “activity change, negative = cytotoxicity” value does the source give for `COc1ccccc1Oc1coc2cc(OCC(N)=O)ccc2c1=O` here?
**A.** Its value is 8.29%.

**Q.** For `CNC(=O)COc1ccccc1C(=O)Nc1ccc2c(c1)oc1ccccc12`, which “activity change, negative = cytotoxicity” value is on record?
**A.** The value was -10.8%.

**Q.** Which “activity change, negative = cytotoxicity” value does the source give for `CCN1C(=O)NC(c2ccccc2)C1=O` (stereo not drawn) here?
**A.** Its value is 1.17%.

**Q.** With `CCOC(=O)C[C@@H](C#N)NC(=O)[C@@H]1CCCN1C(=O)[C@@H](NC(=O)c1ccc(N)c(Cl)c1)C(C)(C)C` as the compound, how does the “activity change, negative = cytotoxicity” value read?
**A.** The value was -8.24%.

**Q.** For `CC1(C)CC(=O)C2=C(C1)Nc1ccccc1N(C(=O)C1CC1)C2c1ccco1` (stereo not drawn), which “activity change, negative = cytotoxicity” value is on record?
**A.** The value was -1.94%.

**Q.** Which “activity change, negative = cytotoxicity” value does the source give for `Cc1ccc2c(c1)C1CN(C)CCC1N2S(=O)(=O)c1cccc(C(F)(F)F)c1` (stereo not drawn) here?
**A.** Its value is -8.3%.

**Q.** Which “activity change, negative = cytotoxicity” value does the source give for `S=C(Nc1ccccc1)N1CCn2c(nc3ccccc32)C1` here?
**A.** The value was -6.92%.

**Q.** With `Cc1cccc(N2CCN(C(=O)c3cc4ccccc4oc3=O)CC2)c1C` as the compound, how does the “activity change, negative = cytotoxicity” value read?
**A.** Its value is 5.98%.

**Q.** Which “activity change, negative = cytotoxicity” value does the source give for `Cc1cc(S(=O)(=O)N2CCOCC2)ccc1OCC(=O)NCCN1CCOCC1` here?
**A.** Its value is 0.628%.

**Q.** With `CC(=O)Nc1ccc(S(=O)(=O)N2c3ccccc3C(C)=CC2(C)C)cc1` as the compound, how does the “activity change, negative = cytotoxicity” value read?
**A.** The value was -16.1%.

**Q.** Which “activity change, negative = cytotoxicity” value does the source give for `Cc1cc(OCC(C)C)ccc1/C(O)=C1/C(=O)C(=O)N(Cc2cccnc2)C1c1ccncc1` (stereo not drawn) here?
**A.** The value was 3.25%.

**Q.** Which “activity change, negative = cytotoxicity” value does the source give for `CN1CCN(C(=S)c2ccc(OCC(=O)Nc3cccc(C(F)(F)F)c3)cc2)CC1` here?
**A.** Its value is -12.2%.

**Q.** For `CC(C)CN1C(=O)C(=O)N(CC(=O)c2ccc3c(c2)OCO3)C1=O`, which “activity change, negative = cytotoxicity” value is on record?
**A.** Its value is 6.18%.

**Q.** With `Cc1ccc2c(c1)N(CC(=O)NCC1CCCO1)C(=O)C(C(C)C)O2` (stereo not drawn) as the compound, how does the “activity change, negative = cytotoxicity” value read?
**A.** The value was 1.69%.

**Q.** For `Cc1nc(NC(=O)C(C)Oc2cccc(Cl)c2)sc1C(=O)N(C)C` (stereo not drawn), which “activity change, negative = cytotoxicity” value is on record?
**A.** Its value is -12.6%.

**Q.** With `Cc1ccc(-c2nn3c(C)nnc3c3ccccc23)cc1S(=O)(=O)NCc1ccccc1` as the compound, how does the “activity change, negative = cytotoxicity” value read?
**A.** The value was -23.3%.

**Q.** Which “activity change, negative = cytotoxicity” value does the source give for `NC(=O)c1sc2nc(-c3ccccc3)ccc2c1N` here?
**A.** The value was 16%.

**Q.** Which “activity change, negative = cytotoxicity” value does the source give for `CN(Cc1ccccc1)C(=O)CCC1CCN(C(=O)c2ccco2)CC1` here?
**A.** Its value is -3.47%.

**Q.** For `C/C=C/c1ccc(OCCNCc2ccccc2)c(OC)c1`, which “activity change, negative = cytotoxicity” value is on record?
**A.** Its value is 0.443%.

**Q.** Which “activity change, negative = cytotoxicity” value does the source give for `O=c1sc(N2CCN(c3ccc(F)cc3)CC2)nc2ccsc12` here?
**A.** The value was -4.85%.

**Q.** For `O=C(CCN1CCOCC1)Nc1ccc(Cl)cc1`, which “activity change, negative = cytotoxicity” value is on record?
**A.** The value was 0.037%.

**Q.** For `COc1cc(C(=O)NCCc2cn3ccc(C)cc3n2)cc(OC)c1OC`, which “activity change, negative = cytotoxicity” value is on record?
**A.** The value was 4.46%.

**Q.** For `COc1cc(-c2cnc3c(NC=O)cc(-c4cccc(NC(C)=O)c4)cn23)cc(OC)c1OC`, which “activity change, negative = cytotoxicity” value is on record?
**A.** The value was -21.3%.

**Q.** With `O=C(Nc1nn[nH]n1)c1cc(-c2ccc(Cl)c(Cl)c2Cl)nc2ccccc12` as the compound, how does the “activity change, negative = cytotoxicity” value read?
**A.** The value was 6.49%.

**Q.** For `COc1ccc(OC)c(NC(=O)c2cc3ccccc3cc2OC)c1`, which “activity change, negative = cytotoxicity” value is on record?
**A.** Its value is -7.06%.

**Q.** With `COc1ccc(CC(NC(C)=O)C(=O)NC2CCN(C(=O)c3ccccc3F)CC2)cc1` (stereo not drawn) as the compound, how does the “activity change, negative = cytotoxicity” value read?
**A.** The value was -6.87%.

**Q.** For `CCC(C)n1c(-c2cccs2)nc2nc3ccccc3nc21` (stereo not drawn), which “activity change, negative = cytotoxicity” value is on record?
**A.** The value was -14.9%.

**Q.** For `COc1ccc(-c2nnc(SCC(=O)N3CCCc4ccccc43)o2)cc1OC`, which “activity change, negative = cytotoxicity” value is on record?
**A.** Its value is -13.4%.

**Q.** With `CNC(=O)c1ccc(NC(=O)c2cc(S(=O)(=O)N(C)C)ccc2N2CCCC2)cc1` as the compound, how does the “activity change, negative = cytotoxicity” value read?
**A.** The value was -3.29%.

**Q.** For `Cc1ccc2c(COC(=O)c3ccccc3OC(F)F)cc(=O)oc2c1`, which “activity change, negative = cytotoxicity” value is on record?
**A.** Its value is -30.2%.

**Q.** With `COc1ccccc1NC(=O)c1ccccc1NC(=O)c1ccccn1` as the compound, how does the “activity change, negative = cytotoxicity” value read?
**A.** The value was -11.9%.

**Q.** Which “activity change, negative = cytotoxicity” value does the source give for `Cc1ccc(Nc2cc(=O)[nH]c(=O)[nH]2)cc1C` here?
**A.** The value was -11.3%.

**Q.** With `CCOC(=O)C1CCCN(CC(=O)Nc2c(C(=O)OC)[nH]c3ccc(Cl)cc23)C1` (stereo not drawn) as the compound, how does the “activity change, negative = cytotoxicity” value read?
**A.** The value was -13.6%.

**Q.** With `CCCOc1ccc(C(O)(CCC)CCN2CCCCC2)cc1` (stereo not drawn) as the compound, how does the “activity change, negative = cytotoxicity” value read?
**A.** Its value is -4.04%.

**Q.** For `COc1cccc(NC(=O)NC2(C(F)(F)F)Oc3ccccc3O2)c1`, which “activity change, negative = cytotoxicity” value is on record?
**A.** Its value is -13.2%.

**Q.** For `Cc1ccc(-n2c(SCC(=O)Nc3ccc4c(c3)OCO4)nnc2-c2cccs2)cc1`, which “activity change, negative = cytotoxicity” value is on record?
**A.** Its value is 9.98%.

From PubChem BioAssay AID652208 (Broad Institute, 2013)
